Assay results reported in PubChem BioAssay (NCI).
Where “and” joins values, the source holds several entries; their conditions need not be identical. Equal values may be shown once. About 79,000 compounds went through this panel and 15% of them were active in at least one assay; those are over-represented in the sample as a whole. Some structures have more than one record in an assay (separate samples or runs), and their calls can disagree. Calls of active or inactive are those of the source. Cut-off read from the data, not from the text of the source: active = growth inhibition above about 70%; inactive = the rest.

Columns and labels:
[1] = NCI Yeast Anticancer Drug Screen. Data for the rad50 strain (AID 155);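 note: 0% = growth of vehicle-only cultures of the same strain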; details: S. cerevisiae rad50 strain growth inhibition, stronger effect = higher value
Summary of the method: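 Inhibition values express reduced yeast growth in compound-treated cultures relative to vehicle-treated controls.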

[2] = NCI Yeast Anticancer Drug Screen. Data for the mec2-1 strain (AID 157); details: S. cerevisiae mec2-1 strain, stronger effect = higher value
Summary of the method: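 Using mec2-1 yeast: add compound, measure growth, express inhibition versus vehicle-treated cultures.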

[3] = NCI Yeast Anticancer Drug Screen. Data for the sgs1 mgt1 strain (AID 161);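 note: 0% = growth of cultures given vehicle only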; details: S. cerevisiae sgs1 mgt1 strain, stronger effect = higher value
Summary of the method: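 Yeast cells carrying a defined DNA-repair defect were exposed to test compounds. Growth inhibition was measured relative to vehicle-treated controls.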

[4] = NCI Yeast Anticancer Drug Screen. Data for the cln2 rad14 strain (AID 165);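 note: 0% = growth equal to vehicle treated cultures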; details: S. cerevisiae cln2 rad14 strain, stronger effect = higher value
Summary of the method: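 Yeast strain cln2 rad14, bearing defects in cell cycle control and DNA repair, serves as the test system; values reflect growth inhibition compared with vehicle.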

[5] = NCI Yeast Anticancer Drug Screen. Data for the bub3 strain (AID 167); details: S. cerevisiae bub3 mutant strain, stronger effect = higher value
Summary of the method: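 Steps: expose the mutant yeast strain to compound; grow alongside vehicle-treated cultures; measure growth; express inhibition against the vehicle cultures.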

[6] = NCI Yeast Anticancer Drug Screen. Data for the mlh1 rad18 strain (AID 175); details: S. cerevisiae mlh1 rad18 strain growth inhibition, stronger effect = higher value
Summary of the method: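 Steps: expose repair-defective yeast to compound; measure growth; express inhibition against vehicle-treated controls.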

[7] = NCI Yeast Anticancer Drug Screen. Data for the wt2 strain (AID 169);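 note: 0% = growth of vehicle-treated yeast cultures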; details: S. cerevisiae wt2 strain growth inhibition, stronger effect = higher value
Summary of the method: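 Treated yeast vs. vehicle-treated yeast: growth inhibition determined.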

[8] = at 5.0 µM (retest, dose inferred, filed as 0.5)
[9] = at 50.0 µM (retest, dose inferred, filed as 5.0)

Measured: growth inhibition

COc1cc(OC)c(OC)cc1/C=C\c1ccnc2ccccc12
active: [1]; [9] 73% | [3]; [9] 88% | [3]; at 50.0 µM 88.4% | [5]; [9] 79% | [6]; [9] 83%
inactive: [1]; [8] 19% | [1]; at 50.0 µM 33.8% | [2]; [8] 13% | [2]; [9] 65% | [2]; at 50.0 µM 37% | [3]; [8] 10% | [4]; [8] 18% | [4]; [9] 57% | [4]; at 50.0 µM 41.5% | [5]; [8] 6% | [5]; at 50.0 µM 62.8% | [6]; [8] 13%

COc1ccc(/C=C/NC=O)cc1
inactive: [1]; [8] -2% | [1]; [9] -1% | [1]; at 50.0 µM -17.2% | [2]; [8] -3% | [2]; [9] 0% | [2]; at 50.0 µM 0.35% | [3]; [8] -2% | [3]; [9] -1% | [3]; at 50.0 µM -9.6% | [4]; [8] -2% | [4]; [9] 4% | [4]; at 50.0 µM -8.25% | [5]; [8] 1% | [5]; [9] 6% | [5]; at 50.0 µM 19.8%

Cc1c2ccccc2c(C=O)c2ccccc12
inactive: [1]; [8] 40% | [2]; [8] 44% | [3]; [8] -13% | [3]; [9] 57% | [4]; [8] 50% | [4]; [9] 59% | [5]; [8] 2% | [5]; [9] 67% | [7]; at 1.2 µM -11% | [7]; at 3.7 µM -16% | [7]; at 11.0 µM -4% | [7]; at 33.0 µM 23% | [6]; [8] 40%
active: [1]; [9] 96% | [1]; at 50.0 µM 86.2% | [2]; [9] 99% | [2]; at 50.0 µM 89% | [3]; at 50.0 µM 91.2% | [4]; at 50.0 µM 88.2% | [5]; at 50.0 µM 88.5% | [7]; at 100.0 µM 93% | [6]; [9] 99% | [6]; at 50.0 µM 87.4%

Cc1ccc(OC(=O)c2ccc(N)cc2O)cc1
inactive: [1]; [8] 48% | [1]; at 50.0 µM 45.1% | [2]; at 50.0 µM 68.2% | [3]; [8] -3% | [3]; at 50.0 µM 42.5% | [4]; [8] 39% | [4]; at 50.0 µM 42.2% | [5]; [8] 24% | [7]; at 1.2 µM 0% | [7]; at 3.7 µM -4% | [7]; at 11.0 µM 15% | [7]; at 33.0 µM 43% | [6]; [8] 33% | [6]; at 50.0 µM 53.3%
active: [1]; [9] 86% | [2]; [8] 83% | [2]; [9] 90% | [3]; [9] 93% | [4]; [9] 97% | [5]; [9] 90% | [5]; at 50.0 µM 77.7% | [7]; at 100.0 µM 86% | [6]; [9] 97%

N=C1N(c2ccccc2)C(=S)C(=Nc2ccccc2)N1c1ccccc1
inactive: [1]; [8] 16% | [2]; [8] -4% | [3]; [8] 8% | [4]; [8] 9% | [5]; [8] -33%
active: [1]; [9] 99% | [1]; at 50.0 µM 88.5% | [2]; [9] 99% | [2]; at 50.0 µM 90.8% | [3]; [9] 99% | [3]; at 50.0 µM 84% | [4]; [9] 99% | [4]; at 50.0 µM 82% | [5]; [9] 99% | [5]; at 50.0 µM 84.2%

CC(C)(C)CC(C)(C)c1ccc(OCCO)cc1
-22.7% (inactive) and 99.6% (active): [1]; at 50.0 µM
-49.5% (inactive) and 99.3% (active): [4]; at 50.0 µM
-40.5% (inactive) and 99.5% (active): [5]; at 50.0 µM
25.9% (inactive) and 99.5% (active): [3]; at 50.0 µM
active: [1]; [9] 98% | [2]; [9] 99% | [3]; [9] 97% | [4]; [9] 99% | [5]; [9] 99%
-11.3% (inactive) and 99.5% (active): [2]; at 50.0 µM
inactive: [1]; [8] -2% | [2]; [8] -16% | [3]; [8] -6% | [4]; [8] -13% | [5]; [8] -21%

O=C1C(Cl)=C(N2CCN(C3=C(Cl)C(=O)c4ccccc4C3=O)CC2)C(=O)c2ccccc21
inactive: [1]; [8] 26% | [2]; [8] 8% | [3]; [8] 44% | [4]; [8] 14% | [5]; [8] 39% | [6]; [8] 26%
active: [1]; [9] 98% | [1]; at 50.0 µM 84.4% | [2]; [9] 99% | [2]; at 50.0 µM 87.8% | [3]; [9] 99% | [3]; at 50.0 µM 88.7% | [4]; [9] 98% | [4]; at 50.0 µM 87.8% | [5]; [9] 98% | [5]; at 50.0 µM 87.9% | [6]; [9] 98%
